# Test results published in the supplement of paper PMC10849652.
# Of roughly 7,900 targets only a part is listed; those with a hit were picked by preference. About 0.6% of all pairs of compound and target were hits. A number with no mark means an inactive call.
# Columns and labels:
# Assay in all cases: log2 fold change, soluble protein after heating vs DMSO (PISA); higher = thermal stabilisation; K562 cells, 10 uM, 30 min; active = over 0.2 and 3.5 SD of the protein, either way, in both replicates (recomputed)
# [1] = compound: CC[C@@H]1C(=O)N(C)c2cnc(Nc3ccc(C(=O)NC4CCN(C)CC4)cc3OC)nc2N1C1CCCC1
# In short: (§1)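 Quantification of soluble protein used TMTpro 16plex LC-MS/MS, with channel sums equalised. Samples were the supernatant after 21,000xg for 90 min of pooled aliquots from K562 cells (2×10^6 cells/mL) treated with 10 μM compound for 30 min, heated for 3 min over 48°C-58°C, and extracted in PBS with 0.5% NP-40 at 4°C. Values, from duplicates, describe thermal stability against control samples on a log2 fold-change scale.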
# volasertib = compound: CC[C@@H]1C(=O)N(C)c2cnc(Nc3ccc(C(=O)N[C@H]4CC[C@H](N5CCN(CC6CC6)CC5)CC4)cc3OC)nc2N1C(C)C [volasertib]
# In short: as §1
# [2] = compound: CC[C@H](C)N1C=C(C2=C(C=C(C=C21)C3=CN=C(C=C3)N4CCNCC4)C(=O)NCC5=C(C=C(NC5=O)C)C)C
# In short: as §1
# epoxomicin = compound: CC[C@H](C)[C@@H](C(=O)N[C@@H]([C@@H](C)O)C(=O)N[C@@H](CC(C)C)C(=O)[C@]1(CO1)C)NC(=O)[C@H]([C@@H](C)CC)N(C)C(=O)C [epoxomicin]
# In short: as §1
# [3] = compound: CCn1c(C(=O)N(C2CC2)C2CC2)cc2c3c(ncn3C)c(Nc3cc(C)n(C)n3)nc21
# In short: as §1
# [4] = compound: CCn1cc(-c2ccnc3[nH]c(-c4cccc(CN(C)C)c4)cc23)c(-c2ccc(NC(=O)N(C)C)cc2)n1
# In short: as §1
# [5] = compound: CN(C)CC(=O)Nc1ccc2[nH]c(=O)c3ccccc3c2c1
# In short: as §1
# rosiglitazone = compound: CN(CCOC1=CC=C(C=C1)C[C@H]2C(=O)NC(=O)S2)C3=CC=CC=N3 (racemic) [rosiglitazone]
# In short: as §1
# [6] = compound: CN1C2=C(C3=C1C(=O)N(N=C3)CC4=CC(=CC=C4)N)SC(=C2)S(=O)C
# In short: as §1
# [7] = compound: CN1CCC(CNc2ccc3ncc(-c4cccc(OC(F)(F)F)c4)n3n2)CC1
# In short: as §1
# saracatinib = compound: CN1CCN(CCOc2cc(OC3CCOCC3)c3c(Nc4c(Cl)ccc5c4OCO5)ncnc3c2)CC1 [saracatinib]
# In short: as §1
# sotrastaurin = compound: CN1CCN(c2nc(C3=C(c4c[nH]c5ccccc45)C(=O)NC3=O)c3ccccc3n2)CC1 [sotrastaurin]
# In short: as §1
# alvocidib = compound: CN1CC[C@H](c2c(O)cc(O)c3c(=O)cc(-c4ccccc4Cl)oc23)[C@H](O)C1 [alvocidib]
# In short: as §1
# Tubastatin A = compound: CN1CCc2c(c3ccccc3n2Cc2ccc(C(=O)NO)cc2)C1 [Tubastatin A]
# In short: as §1
# [8] = compound: CNC(=O)C1=CC=CC=C1NC2=NC(=NC=C2Cl)NC3=C(C=C(C=C3)N4CCOCC4)OC
# In short: as §1
# defactinib = compound: CNC(=O)c1ccc(Nc2ncc(C(F)(F)F)c(NCc3nccnc3N(C)S(C)(=O)=O)n2)cc1 [defactinib]
# In short: as §1
# rucaparib = compound: CNCc1ccc(-c2[nH]c3cc(F)cc4c3c2CCNC4=O)cc1 [rucaparib]
# In short: as §1
# [9] = compound: CNc1nc(-c2ccc3c(N)n[nH]c3c2)cc(N2C[C@@H](C(=O)NC3CCCCC3)CC[C@H]2C)n1
# In short: as §1
# encorafenib = compound: COC(=O)N[C@@H](C)CNc1nccc(-c2cn(C(C)C)nc2-c2cc(Cl)cc(NS(C)(=O)=O)c2F)n1 [encorafenib]
# In short: as §1
# [10] = compound: COC(=O)[C@H](CCSC)NC(=O)C1=C(C=C(C=C1)NC[C@H](CS)N)C2=CC=CC=C2
# In short: as §1
# Chain of UniProt Q96DA6 (Q96DA6 whole entry, looked up): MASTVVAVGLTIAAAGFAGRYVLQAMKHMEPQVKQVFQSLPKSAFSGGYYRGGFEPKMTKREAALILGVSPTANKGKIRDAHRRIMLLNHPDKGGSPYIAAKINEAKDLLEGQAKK
# Chain of UniProt Q14320 (Q14320 whole entry, looked up): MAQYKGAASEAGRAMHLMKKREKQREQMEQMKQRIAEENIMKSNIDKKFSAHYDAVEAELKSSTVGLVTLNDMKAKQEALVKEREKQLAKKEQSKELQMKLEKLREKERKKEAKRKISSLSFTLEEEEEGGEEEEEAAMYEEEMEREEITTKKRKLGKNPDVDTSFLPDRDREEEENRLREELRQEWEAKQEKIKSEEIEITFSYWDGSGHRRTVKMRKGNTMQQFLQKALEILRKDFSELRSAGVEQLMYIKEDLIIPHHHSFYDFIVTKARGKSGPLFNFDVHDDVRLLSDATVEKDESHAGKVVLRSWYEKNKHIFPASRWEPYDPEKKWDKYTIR
# Chain of UniProt P34913 (P34913 whole entry, looked up): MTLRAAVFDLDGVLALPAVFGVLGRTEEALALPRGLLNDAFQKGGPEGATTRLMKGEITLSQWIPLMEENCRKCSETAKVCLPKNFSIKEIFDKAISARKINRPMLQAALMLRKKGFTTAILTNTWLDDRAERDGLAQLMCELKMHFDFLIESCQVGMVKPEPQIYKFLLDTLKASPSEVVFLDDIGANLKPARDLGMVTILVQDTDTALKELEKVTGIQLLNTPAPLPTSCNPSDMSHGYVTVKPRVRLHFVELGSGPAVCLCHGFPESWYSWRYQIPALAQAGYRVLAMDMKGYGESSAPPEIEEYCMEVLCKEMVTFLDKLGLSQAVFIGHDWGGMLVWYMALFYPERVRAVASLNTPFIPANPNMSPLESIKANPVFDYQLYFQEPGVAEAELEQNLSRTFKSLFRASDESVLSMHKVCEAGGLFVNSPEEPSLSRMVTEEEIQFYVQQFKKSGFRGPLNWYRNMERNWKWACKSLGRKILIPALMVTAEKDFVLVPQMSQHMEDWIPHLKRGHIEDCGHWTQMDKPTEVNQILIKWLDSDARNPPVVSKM
# Chain of UniProt Q9NQI0 (Q9NQI0 whole entry, looked up): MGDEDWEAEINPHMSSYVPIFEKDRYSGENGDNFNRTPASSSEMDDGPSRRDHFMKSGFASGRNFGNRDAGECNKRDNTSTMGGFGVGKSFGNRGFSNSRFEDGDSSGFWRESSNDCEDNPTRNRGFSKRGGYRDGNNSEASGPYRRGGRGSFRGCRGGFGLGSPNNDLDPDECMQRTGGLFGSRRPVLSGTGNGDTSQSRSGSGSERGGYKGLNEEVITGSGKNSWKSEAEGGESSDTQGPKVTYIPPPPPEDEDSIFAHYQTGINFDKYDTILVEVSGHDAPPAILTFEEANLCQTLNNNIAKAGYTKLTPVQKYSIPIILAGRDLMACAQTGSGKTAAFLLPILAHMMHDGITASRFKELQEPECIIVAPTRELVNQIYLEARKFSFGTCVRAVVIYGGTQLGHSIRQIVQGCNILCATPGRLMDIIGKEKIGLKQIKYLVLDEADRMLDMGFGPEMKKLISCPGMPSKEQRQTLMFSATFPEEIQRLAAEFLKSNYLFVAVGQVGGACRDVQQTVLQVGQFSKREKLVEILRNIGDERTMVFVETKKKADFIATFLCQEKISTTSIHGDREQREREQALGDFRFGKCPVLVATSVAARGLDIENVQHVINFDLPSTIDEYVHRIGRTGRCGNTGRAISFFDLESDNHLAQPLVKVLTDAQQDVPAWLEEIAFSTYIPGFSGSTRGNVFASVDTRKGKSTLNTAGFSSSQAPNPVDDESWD
# Chain of UniProt Q16531 (Q16531 whole entry, looked up): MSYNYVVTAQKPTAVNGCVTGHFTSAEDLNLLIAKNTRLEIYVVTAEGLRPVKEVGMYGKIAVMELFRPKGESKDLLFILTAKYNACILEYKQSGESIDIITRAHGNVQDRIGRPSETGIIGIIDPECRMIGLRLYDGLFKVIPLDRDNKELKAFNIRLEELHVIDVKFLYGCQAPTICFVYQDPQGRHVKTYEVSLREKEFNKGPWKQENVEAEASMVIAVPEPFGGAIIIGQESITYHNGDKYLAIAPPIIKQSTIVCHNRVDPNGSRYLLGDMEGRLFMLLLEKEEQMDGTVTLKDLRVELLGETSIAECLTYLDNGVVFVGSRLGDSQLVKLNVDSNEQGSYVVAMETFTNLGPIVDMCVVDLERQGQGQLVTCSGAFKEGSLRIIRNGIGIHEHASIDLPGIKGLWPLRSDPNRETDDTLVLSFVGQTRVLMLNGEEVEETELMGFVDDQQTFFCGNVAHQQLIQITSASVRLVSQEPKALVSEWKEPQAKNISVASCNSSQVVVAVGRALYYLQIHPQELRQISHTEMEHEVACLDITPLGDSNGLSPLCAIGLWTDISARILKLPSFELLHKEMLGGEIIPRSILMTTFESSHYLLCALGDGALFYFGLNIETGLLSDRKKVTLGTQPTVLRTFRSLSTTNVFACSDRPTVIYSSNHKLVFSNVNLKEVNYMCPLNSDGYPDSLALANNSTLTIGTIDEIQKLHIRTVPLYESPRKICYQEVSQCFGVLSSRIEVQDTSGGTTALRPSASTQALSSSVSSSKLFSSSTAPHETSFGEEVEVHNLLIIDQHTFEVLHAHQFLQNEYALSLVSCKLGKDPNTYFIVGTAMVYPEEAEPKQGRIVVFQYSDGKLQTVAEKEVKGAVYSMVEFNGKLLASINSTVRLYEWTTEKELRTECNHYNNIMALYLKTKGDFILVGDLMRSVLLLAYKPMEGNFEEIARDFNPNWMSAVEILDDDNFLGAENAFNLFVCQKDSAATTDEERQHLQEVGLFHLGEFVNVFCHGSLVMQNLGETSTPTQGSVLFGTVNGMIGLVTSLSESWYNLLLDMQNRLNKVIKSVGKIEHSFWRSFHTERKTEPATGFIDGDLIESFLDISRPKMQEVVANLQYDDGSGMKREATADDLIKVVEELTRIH
# Chain of UniProt Q8TAG9 (Q8TAG9 whole entry, looked up): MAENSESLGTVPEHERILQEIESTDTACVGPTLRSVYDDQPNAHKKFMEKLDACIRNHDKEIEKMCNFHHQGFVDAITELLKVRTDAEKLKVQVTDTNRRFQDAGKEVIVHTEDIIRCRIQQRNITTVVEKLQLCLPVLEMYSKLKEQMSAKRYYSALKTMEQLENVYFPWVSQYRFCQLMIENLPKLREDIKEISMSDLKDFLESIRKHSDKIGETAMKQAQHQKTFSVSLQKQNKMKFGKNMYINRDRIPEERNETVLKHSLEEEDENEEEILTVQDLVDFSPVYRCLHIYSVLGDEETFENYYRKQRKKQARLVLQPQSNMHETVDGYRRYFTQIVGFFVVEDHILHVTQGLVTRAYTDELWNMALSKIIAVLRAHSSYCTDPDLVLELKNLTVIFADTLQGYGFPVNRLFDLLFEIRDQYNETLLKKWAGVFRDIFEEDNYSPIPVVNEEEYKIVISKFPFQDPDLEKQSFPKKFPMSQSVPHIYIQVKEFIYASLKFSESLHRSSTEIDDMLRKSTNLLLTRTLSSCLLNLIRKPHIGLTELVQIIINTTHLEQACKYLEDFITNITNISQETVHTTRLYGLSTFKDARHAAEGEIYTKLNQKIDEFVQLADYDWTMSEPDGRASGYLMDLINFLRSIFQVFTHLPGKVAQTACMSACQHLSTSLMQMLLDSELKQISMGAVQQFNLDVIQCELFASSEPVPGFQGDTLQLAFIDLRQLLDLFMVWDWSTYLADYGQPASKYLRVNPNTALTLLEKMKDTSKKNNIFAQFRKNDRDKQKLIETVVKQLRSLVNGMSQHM
# Chain of UniProt Q9H2U1 (Q9H2U1 whole entry, looked up): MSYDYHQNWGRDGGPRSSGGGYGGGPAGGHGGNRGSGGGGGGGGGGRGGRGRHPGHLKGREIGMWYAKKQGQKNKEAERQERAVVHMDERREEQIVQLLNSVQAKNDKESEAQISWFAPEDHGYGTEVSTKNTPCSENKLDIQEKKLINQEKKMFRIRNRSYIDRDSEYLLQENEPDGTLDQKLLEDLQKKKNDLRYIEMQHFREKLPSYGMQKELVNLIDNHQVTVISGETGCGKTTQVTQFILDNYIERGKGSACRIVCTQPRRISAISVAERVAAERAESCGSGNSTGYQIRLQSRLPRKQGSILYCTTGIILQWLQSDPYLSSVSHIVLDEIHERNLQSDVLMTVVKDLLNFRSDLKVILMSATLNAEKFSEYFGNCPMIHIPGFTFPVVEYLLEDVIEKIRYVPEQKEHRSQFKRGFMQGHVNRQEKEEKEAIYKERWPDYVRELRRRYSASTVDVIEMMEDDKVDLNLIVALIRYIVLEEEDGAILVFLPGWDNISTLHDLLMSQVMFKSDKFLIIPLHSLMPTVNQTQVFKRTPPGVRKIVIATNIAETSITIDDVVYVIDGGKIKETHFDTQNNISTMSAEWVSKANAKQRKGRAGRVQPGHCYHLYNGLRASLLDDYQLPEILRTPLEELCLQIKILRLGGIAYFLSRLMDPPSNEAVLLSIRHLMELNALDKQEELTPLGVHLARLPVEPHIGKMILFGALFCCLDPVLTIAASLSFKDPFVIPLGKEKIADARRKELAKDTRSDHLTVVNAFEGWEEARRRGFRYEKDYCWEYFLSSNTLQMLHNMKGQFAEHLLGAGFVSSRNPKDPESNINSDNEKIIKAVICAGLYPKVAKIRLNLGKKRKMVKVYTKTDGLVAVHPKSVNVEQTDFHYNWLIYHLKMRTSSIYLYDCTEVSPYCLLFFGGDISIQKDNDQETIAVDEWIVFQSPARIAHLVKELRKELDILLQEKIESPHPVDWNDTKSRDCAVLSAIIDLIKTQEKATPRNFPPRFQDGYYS
# Chain of UniProt P24534 (P24534 whole entry, looked up): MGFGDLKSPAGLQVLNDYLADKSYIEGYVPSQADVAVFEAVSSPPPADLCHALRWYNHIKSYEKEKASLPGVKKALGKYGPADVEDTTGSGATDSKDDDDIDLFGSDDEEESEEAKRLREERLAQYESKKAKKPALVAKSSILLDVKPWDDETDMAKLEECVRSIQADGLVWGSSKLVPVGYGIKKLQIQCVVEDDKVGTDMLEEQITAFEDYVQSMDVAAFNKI
Target,log2 fold change [1],log2 fold change (volasertib),log2 fold change [2],log2 fold change (epoxomicin),log2 fold change [3],log2 fold change [4],log2 fold change [5],log2 fold change (rosiglitazone),log2 fold change [6],log2 fold change [7],log2 fold change (saracatinib),log2 fold change (sotrastaurin),log2 fold change (alvocidib),log2 fold change (Tubastatin A),log2 fold change [8],log2 fold change (defactinib),log2 fold change (rucaparib),log2 fold change [9],log2 fold change (encorafenib),log2 fold change [10]
EIF2S3 (UniProt P41091),0.076,0.073,0.026,-0.144,0.009,0.055,-0.034,-0.02,0.068,0.049,-0.016,0,0.057,-0.006,-0.02,0.114,0.124,0.033,0.04,-0.002
DNAJC19 (UniProt Q96DA6),-0.094,-0.042,-0.014,-0.015,0.04,-0.022,0.002,-0.01,-0.05,-0.148,0.025,-0.029,-0.021,-0.038,0.003,-0.027,0.01,-0.028,-0.044,-0.012
DDB1 (UniProt Q16531),0.045,0.036,-0.032,-0.024,0.021,0.009,-0.005,-0.01,-0.028,0,0.04,0.04,0.004,-0.025,0.001,0.002,-0.033,-0.035,0.003,0
ELOVL1 (UniProt Q9BW60),-0.217,-0.127,-0.011,0.003,-0.044,0.032,0.116,0.002,-0.068,-0.691 (active),0.015,0.037,-0.011,-0.015,-0.223,-0.029,0.05,0.017,-0.011,0
EEF1B2 (UniProt P24534),-0.171,-0.343 (active),0.056,-0.034,-0.015,0.007,0.016,0.008,0.03,-0.065,-0.091,-0.061,-0.009,0.017,0.06,-0.064,0.041,-0.013,0.07,-0.046
DHPS (UniProt P49366),0.045,0.028,0.001,0.046,-0.002,0.014,-0.012,-0.01,-0.017,-0.049,0.087,0.043,-0.013,0.005,-0.026,-0.027,-0.018,-0.053,-0.012,-0.011
DFFB (UniProt O76075),0.049,0.036,0.104,0.039,-0.057,0.028,-0.036,0,-0.074,-0.01,0.017,0.052,-0.038,0.07,0.009,0.024,0.049,-0.016,-0.019,0.033
DDX39A (UniProt O00148),0.037,-0.104,0.034,-0.096,-0.037,-0.123,-0.002,0.018,0.038,-0.016,0.018,-0.149,-0.061,0.007,-0.143,-0.213,0.111,-0.041,-0.016,-0.032
EXOC6 (UniProt Q8TAG9),-0.224,-0.443 (active),0.102,-0.06,-0.051,0.014,0.033,0.009,0.06,-0.23,-0.02,-0.153,-0.151,0.042,0.075,-0.061,0.025,-0.015,0.013,0.009
FAM50A (UniProt Q14320),-0.158,-0.258 (active),0.06,0.058,-0.022,0.053,0.029,0.001,-0.07,-0.052,0.11,-0.119,-0.064,0.029,0.056,-0.203,-0.027,0.08,0.055,-0.023
EPHX2 (UniProt P34913),0.098,0.117,-0.019,-0.012,-0.002,-0.032,-0.015,0.033,0.066,0.091,-0.009,0.172,-0.023,0.003,-0.022,-0.002,0.002,0.216,0.003,-0.011
EOGT (UniProt Q5NDL2),-0.004,0.013,-0.037,0.05,-0.007,0.001,0,0.022,0.021,0.062,-0.012,0.052,-0.02,0.025,0,0.031,0.014,-0.158,0.042,-0.032
CTSA (UniProt P10619),-1.24 (active),-1.57 (active),-0.037,-0.003,-0.031,0.018,0.011,-0.017,-0.007,-1.44 (active),0.056,0.089,0.04,-0.015,0.06,0.022,-0.041,0.002,0.057,0.065
DHX36 (UniProt Q9H2U1),0.11,0.059,0.002,-0.032,-0.009,0.032,-0.032,-0.015,0.086,-0.027,-0.014,0.021,0.122,0.048,-0.041,0.171,0.187,0.03,0.095,0.011
DDX4 (UniProt Q9NQI0),0.139,-0.006,0.067,-0.113,-0.223,0.047,-0.414,0.097,0.025,-0.844,-0.342,0.209,0.206,0.102,-0.097,0.11,0.543,-0.095,0.121,0.067
DHX16 (UniProt O60231),-0.032,-0.158,0.032,0.051,-0.05,-0.054,-0.025,0.031,-0.033,-0.012,0.024,-0.037,-0.045,-0.001,-0.042,-0.035,-0.027,0.028,0.019,-0.013
